Results on one compound are retold here after the supplement of paper PMC11624193, “Coupling cellular drug-target engagement to downstream pharmacology with CeTEAM” (Nature Communications, 2024).

This experiment concerns the target PARP1 L713F-nLuc biosensor (HCT116) (UniProt P09874). The experiment can be described thus: PARP1 L713F-nLuc/akaLuc ratio relative to DMSO control (biosensor stabilization) (fold change); higher = more PARP1 biosensor stabilization (target engagement / stabilizer), active = hit call of the paper. As to conditions: stock concentration (mM; final µM = stock mM x 1): 2; 24 h.

A number with no mark means an inactive call.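 The calls were made as follows: active = log2 fold change beyond 2 SD from the library mean after excluding viability outliers; inactive = within 2 SD.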

PARP1 L713F-nLuc biosensor (HCT116), sequence (P09874 whole entry L713F, looked up): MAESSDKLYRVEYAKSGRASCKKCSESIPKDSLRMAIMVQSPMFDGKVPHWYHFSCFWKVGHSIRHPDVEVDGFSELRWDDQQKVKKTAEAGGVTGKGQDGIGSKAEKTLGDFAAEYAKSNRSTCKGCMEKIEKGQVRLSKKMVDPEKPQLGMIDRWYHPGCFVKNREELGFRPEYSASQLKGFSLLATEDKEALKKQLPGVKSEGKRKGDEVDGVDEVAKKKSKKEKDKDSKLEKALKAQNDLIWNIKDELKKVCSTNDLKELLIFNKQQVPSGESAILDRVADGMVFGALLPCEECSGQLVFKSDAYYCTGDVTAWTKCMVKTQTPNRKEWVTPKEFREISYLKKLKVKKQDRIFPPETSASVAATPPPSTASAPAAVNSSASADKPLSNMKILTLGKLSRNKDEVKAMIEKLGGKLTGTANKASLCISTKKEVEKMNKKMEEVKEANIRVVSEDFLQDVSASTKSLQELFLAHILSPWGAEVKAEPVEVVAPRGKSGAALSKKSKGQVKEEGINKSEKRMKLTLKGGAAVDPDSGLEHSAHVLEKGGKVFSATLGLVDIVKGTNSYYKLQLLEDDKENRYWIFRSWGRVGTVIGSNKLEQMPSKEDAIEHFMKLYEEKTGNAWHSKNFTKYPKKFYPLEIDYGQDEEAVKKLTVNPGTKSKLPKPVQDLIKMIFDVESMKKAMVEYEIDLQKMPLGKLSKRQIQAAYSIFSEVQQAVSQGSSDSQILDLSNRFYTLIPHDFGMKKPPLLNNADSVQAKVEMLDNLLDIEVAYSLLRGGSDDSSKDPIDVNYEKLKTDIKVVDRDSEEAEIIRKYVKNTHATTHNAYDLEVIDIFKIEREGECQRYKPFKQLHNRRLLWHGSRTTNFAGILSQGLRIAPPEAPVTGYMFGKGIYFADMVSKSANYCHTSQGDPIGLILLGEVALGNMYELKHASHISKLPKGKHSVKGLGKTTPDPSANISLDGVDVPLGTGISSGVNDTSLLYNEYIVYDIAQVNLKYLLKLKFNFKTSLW

On to `CC(=O)c1c(O)c(C)c(O)c(Cc2c(O)c3c(c(C(=O)/C=C/c4ccccc4)c2O)OC(C)(C)C=C3)c1O` [Rottlerin], for which the “PARP1 L713F-nLuc/akaLuc ratio” value is 0.628.
